From paper PMC12864922, “TDP-43 directly inhibits mRNA accumulation in neurites through modulation of mRNA stability”
The full ranking holds about 9,900 sequences; the median of “r (bound/input frequency ratio)” is about 0.7, and the highest 2% start at about 6.5. Many of the other results were omitted from the sample, so the highest values are more common in it than they were.

B1: ENSMUSG00000034801.46|Sos2 (ssRNA)
RNA: GGGAGUUCUACAGUCCGACGAUCGCUUCGAUAUCCGCAUGCUACCACCCGCCACUGUAUAGACUGCCUCUGCUGGAAAAUGCAGAAACUCCUCAAUGACCUUGGCCAUAUGUAGUCAUUGACACUGGAAUAGUAUUUGUAAAGGUUUUUAAUUUAUUCAAAAAGACAUAGUAUUUUAGUACUUUUUACAGAAAUGCUACUGAUUAAAUAAGCUCUUAAGAAUUAGUAAACUUGUUGGAUGGCAGUGGCCCACAGCUGUAAUCCCAGCACCCUGGUUGCAGGGGCAGGUGGGCUUCAGGGUUUGCUCUUGCGGUCGCACUAGUGUGGAAUUCUCGGGUGUCAAGG
B2: ENSMUSG00000043670.73|Diras1 (ssRNA)
RNA: GGGAGUUCUACAGUCCGACGAUCGCUUCGAUAUCCGCAUGCUAACACACUGGAGGUUUGAUCCCUGUGGAUCUGAAAACAGGGACCUGGCUAAGGAACUGCUCAUCCCAGUCAGGCCCAGAGAGGUUACCUUGCCUCUCCAUCUCUGUCCCUGUGUGCCCAGCCAUGCCCACUGUCCCUGUCCCUCACAUUCUAUCACUGUGACCUCUGGGGAGUGCCCAUUGACCUCAUCUUCCUUCACUAAUAUCUUAUUUCUUUCACCUGAUCCUGUCCUUUCCCCGUGACCUCUGACCUGUGGCCUUCCCUCUUGCGGUCGCACUAGUGUGGAAUUCUCGGGUGUCAAGG
B3: ENSMUSG00000004113.197|Cacna1b|112:116 (ssRNA)
RNA: GGGAGUUCUACAGUCCGACGAUCGCUUCGAUAUCCGCAUGCUACCUCUGCUCAACCAAGUGCCUGAUCUCUGGCUCUGAGCAUCGUGGAUGAGGUACGGCCUCAGGAAGCAUCGGGUGGAUUGGGUGGGAGCUGCUCAGAGCAGCACGGGGGCUACACACUUAGGGACAUUGACAGUGUCCAUCAGCAUGUCAGAGAAGCAGCUGUAGUGCCCGUGUUUCUCCCUGAGUCAUGGGUUCUGAAGAAGCCAGAGCGGCACAAUGCGUGCUUGCAUGAGGCACUUUCAGCCUUUUUAAAUCUGACUCUCUUGCGGUCGCACUAGUGUGGAAUUCUCGGGUGUCAAGG
B4: ENSMUSG00000090935.575|Synj2bp (ssRNA)
RNA: GGGAGUUCUACAGUCCGACGAUCGCUUCGAUAUCCGCAUGCUAAUUCAAAUUUUAUGUUUCUUAUAGACUGACUCAAAUAUUCCUACCACCUUAAAAUUAUAUAUGAUGCACCUACCACAUAAAUUAUAAUGUUUAAUGUUUUGAAAAUGGAUUAUAGGUAUUUUUAAGUUUUCAUAAAGUAUUUCUUAUAUUUGUCAUUGUGAAUUAUAUGUAAUUCUAAUAGACACUGUUUGCUUCAGUUGUUUUUGUUUCCUUUUCCUACAGUUUUCUGUGUGGGUGAUUUCAUUUAAUUAAUUGGACAGCUCUUGCGGUCGCACUAGUGUGGAAUUCUCGGGUGUCAAGG
B5: ENSMUSG00000028439.180|Fam219a (ssRNA)
RNA: GGGAGUUCUACAGUCCGACGAUCGCUUCGAUAUCCGCAUGCUAUGUGUGUGUGCCUGUGUGUGUGCGUGUGCGUGUGUGUAUGUGUGUGCGUGUGUGUGUGUGUGUGUUGUACCCGAGUGUGUGUUGAGCCUAUCUGUCCAGGGAACCAGAUUGGUGUCCGAGAUGAGGAAAUGGCUGUGGCCUGGGAAAUCAGUGAGAGGCCGCUUGGGAAUGAGAAUGCAGUGGACUGAAAGCACAGCCUGGCCAUCUGGAACCUGGGUUCUGGUCCCAGCCUCGGCAUUCUCCCUGAGCUCCUAAGCAAUCUCUUGCGGUCGCACUAGUGUGGAAUUCUCGGGUGUCAAGG
B6: ENSMUSG00000028439.179|Fam219a (ssRNA)
RNA: GGGAGUUCUACAGUCCGACGAUCGCUUCGAUAUCCGCAUGCUAUGUGCAUGUGUGUGUGCCUGUGUGUGUGCGUGUGCGUGUGUGUAUGUGUGUGCGUGUGUGUGUGUGUGUGUUGUACCCGAGUGUGUGUUGAGCCUAUCUGUCCAGGGAACCAGAUUGGUGUCCGAGAUGAGGAAAUGGCUGUGGCCUGGGAAAUCAGUGAGAGGCCGCUUGGGAAUGAGAAUGCAGUGGACUGAAAGCACAGCCUGGCCAUCUGGAACCUGGGUUCUGGUCCCAGCCUCGGCAUUCUCCCUGAGCUCCUACUCUUGCGGUCGCACUAGUGUGGAAUUCUCGGGUGUCAAGG
B7: ENSMUSG00000028439.178|Fam219a (ssRNA)
RNA: GGGAGUUCUACAGUCCGACGAUCGCUUCGAUAUCCGCAUGCUACAUGUGUGUGCAUGUGUGUGUGCCUGUGUGUGUGCGUGUGCGUGUGUGUAUGUGUGUGCGUGUGUGUGUGUGUGUGUUGUACCCGAGUGUGUGUUGAGCCUAUCUGUCCAGGGAACCAGAUUGGUGUCCGAGAUGAGGAAAUGGCUGUGGCCUGGGAAAUCAGUGAGAGGCCGCUUGGGAAUGAGAAUGCAGUGGACUGAAAGCACAGCCUGGCCAUCUGGAACCUGGGUUCUGGUCCCAGCCUCGGCAUUCUCCCUGAGCUCUUGCGGUCGCACUAGUGUGGAAUUCUCGGGUGUCAAGG
B8: ENSMUSG00000028439.177|Fam219a (ssRNA)
RNA: GGGAGUUCUACAGUCCGACGAUCGCUUCGAUAUCCGCAUGCUAUAUGCACAUGUGUGUGCAUGUGUGUGUGCCUGUGUGUGUGCGUGUGCGUGUGUGUAUGUGUGUGCGUGUGUGUGUGUGUGUGUUGUACCCGAGUGUGUGUUGAGCCUAUCUGUCCAGGGAACCAGAUUGGUGUCCGAGAUGAGGAAAUGGCUGUGGCCUGGGAAAUCAGUGAGAGGCCGCUUGGGAAUGAGAAUGCAGUGGACUGAAAGCACAGCCUGGCCAUCUGGAACCUGGGUUCUGGUCCCAGCCUCGGCAUUCUCCUCUUGCGGUCGCACUAGUGUGGAAUUCUCGGGUGUCAAGG

Molecular target: TDP-43 (Homo sapiens, UniProt Q13148 1-414)
Sequence (Q13148 whole entry): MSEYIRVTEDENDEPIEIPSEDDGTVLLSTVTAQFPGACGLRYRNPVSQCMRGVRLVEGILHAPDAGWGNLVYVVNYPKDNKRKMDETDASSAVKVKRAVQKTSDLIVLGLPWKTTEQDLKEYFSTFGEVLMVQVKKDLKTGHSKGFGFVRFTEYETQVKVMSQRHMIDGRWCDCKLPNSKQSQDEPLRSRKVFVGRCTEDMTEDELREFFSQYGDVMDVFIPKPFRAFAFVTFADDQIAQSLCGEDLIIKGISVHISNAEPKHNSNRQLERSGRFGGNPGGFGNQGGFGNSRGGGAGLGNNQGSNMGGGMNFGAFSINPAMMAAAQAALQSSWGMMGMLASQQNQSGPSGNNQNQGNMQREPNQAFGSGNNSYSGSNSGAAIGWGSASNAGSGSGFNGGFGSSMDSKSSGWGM
Assay: RNA Bind-n-Seq with designed 260-mer pool; 25 mM Tris-HCl, 150 mM KCl, 3 mM MgCl2, BSA (printed 500 mg/mL), 20 units/mL SUPERase IN; pH not stated; 500 nM RNA pool, 1 h, 4 C; TDP-43 5, 50, 500 nM; high values mean tight binding
Details: protein: recombinant; tags: SBP (GST cleaved off with PreScission; pGEX-GST-SBP)
In short: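 Recombinant SBP-tagged TDP-43 at 5, 50 or 500 nM was captured on streptavidin beads, then incubated 1 h at 4 °C with 500 nM of an in vitro-transcribed 260-nt 3′ UTR oligo pool in 25 mM Tris-HCl, 150 mM KCl, 3 mM MgCl2, BSA and SUPERase IN. Bound RNA was washed, eluted with biotin, reverse transcribed, PCR-amplified and sequenced. Binding is R, each oligo's mapped-read-normalized abundance in the bound sample divided by its abundance in input. Duplicates used two independent protein batches.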

Row | Binder | binding signal
1 | B1 | 0.116 R (bound/input frequency ratio)
2 | B2 | 2.54 R (bound/input frequency ratio)
3 | B3 | 0.691 R (bound/input frequency ratio)
4 | B4 | 0.0736 R (bound/input frequency ratio)
5 | B5 | 5.95 R (bound/input frequency ratio)
6 | B6 | 7.2 R (bound/input frequency ratio)
7 | B7 | 9.43 R (bound/input frequency ratio)
8 | B8 | 8.05 R (bound/input frequency ratio)
